# Results as given in PubChem BioAssay (Tox21).
# Several values for one entry are separate records, joined by “and”; a condition that tells them apart may be missing. Identical values can stand only once. Results filed as inconclusive are left out. A call without a number means that no potency is given here. Where a structure was tested more than once in an assay, its records may differ in their call. Activity calls are given as the source filed them. Unless noted, the call rests on the fitted dose curve.
# How the values were obtained:
# [1] = qHTS assay to identify small molecule antagonists of the vitamin D receptor (VDR) signaling pathway - cell viability counter screen (AID 743225; active means well fitted curve in the direction sought with a large enough effect in the repeat runs; an effect the other way counts as inactive or inconclusive; further: nearly all actives have a fitted effect of over 50% in size)
# In short: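 HEK293T VDR-bla; cpd + 1a,25-(OH)2D3 3 nM final, 16 h 37C/5% CO2; B/G FRET substrate 2 h RT; then CellTiter-Glo 30 min RT, luminescence.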
# [2] = qHTS assay to identify small molecule agonists of the NFkB signaling pathway (AID 1159509; active means well fitted curve in the direction sought with a large enough effect in the signal ratio in the repeat runs, not every such curve was filed as active; the % refers to the signal ratio; further: series mostly up to about 61 µM)
# In short: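 ME-180 NFkB-bla, 2,000 cells/well, overnight plating; cpd pinned in DMSO, 5 h 37 C; B/G FRET substrate 1.5 h RT; ex 405, em 460/530 nm.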
# [3] = qHTS assay to identify small molecule agonists of the endoplasmic reticulum stress response signaling pathway (AID 1159516; active means well fitted activation curve with a large enough effect in the signal ratio in the repeat runs, not every such curve was filed as active; the % refers to the signal ratio)
# In short: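 Reporter HeLa cells (ESRE-beta-lactamase) underwent 5 hr compound incubation at 37 C and 5% CO2 in quantitative HTS format. Detection followed 2 hr of FRET substrate loading at room temperature.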
# [4] = qHTS assay to identify small molecule agonists of the endoplasmic reticulum stress response signaling pathway - cell viability counter screen (AID 1159517);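 further: HeLa cells carrying an ER stress response element beta-lactamase reporter; series mostly up to about 61 µM; nearly all actives have a fitted effect of over 50% in size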
# In short: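 ESRE-bla HeLa cells, 1,500 per well, seeded overnight then treated with compounds for 5 hr at 37 C. After the beta-lactamase read, viability in the same wells is measured by CellTiter-Glo luminescence after 30 min at room temperature.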
# [5] = qHTS assay to identify small molecule antagonists of the retinoid-related orphan receptor gamma (ROR-gamma) signaling pathway - cell viability counter screen (AID 1159520; active means well fitted curve in the direction sought with a large enough effect in the repeat runs; an effect the other way counts as inactive or inconclusive; further: nearly all actives have a fitted effect of over 50% in size)
# In short: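 Tet-on ROR gamma CHO cells were given compounds for 2 hr, then doxycycline hyclate at 1 uM final, and incubated 16 hr at 37 C. Viability was measured as ATP content by CellTiter-Glo luminescence.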
# [6] = target: Nuclear receptor ROR-gamma (Homo sapiens) (UniProt P51449); test: qHTS assay to identify small molecule antagonists of the retinoid-related orphan receptor gamma (ROR-gamma) signaling pathway (AID 1159521; active means well fitted curve in the direction sought with a large enough effect in the repeat runs; an effect the other way counts as inactive or inconclusive;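 further: CHO cells with doxycycline inducible ROR-gamma driving an RORE luciferase reporter; top concentration of the series differs between compounds; nearly all actives have a fitted effect of over 50% in size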)
# In short: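 Cells were plated, rested 4 h at 37 C, exposed to compounds for 2 h, then given 1 uM final doxycycline hyclate to induce RORγ expression. After 16 h, ONE-Glo luminescence from the ROR response element reporter was measured.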
# [7] = qHTS assay to identify small molecule agonists of the AP-1 signaling pathway - cell viability counter screen (AID 1159525); further: nearly all actives have a fitted effect of over 55% in size
# In short: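 AP-1-bla ME-180 cells in Opti-MEM with 0.5% dialyzed FBS, compound exposure 5 h at 37 C in 15-point titration. Viability read in the same wells as ATP content by CellTiter-Glo luminescence, normalised to tetra-n-octylammonium bromide and DMSO controls.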
# [8] = qHTS assay to identify small molecule agonists of the AP-1 signaling pathway (AID 1159526)
# [9] = target: Retinoic acid receptor RXR-alpha (Homo sapiens) (UniProt P19793); test: qHTS assay to identify small molecule agonists of the RXR signaling pathway (AID 1159527); further: nearly all actives have a fitted effect of over 35% in size; further: potency means the concentration at half of the fitted maximal effect
# In short: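 Cells plated at 2,000/well, rested 5 hr at 37 C, pin-dosed with DMSO compound solutions, incubated 16 hr, then loaded with B/G FRET substrate for 2 hr at RT before dual-emission fluorescence reading.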
# Sequence of Retinoic acid receptor RXR-alpha (Homo sapiens) (P19793 whole entry, looked up): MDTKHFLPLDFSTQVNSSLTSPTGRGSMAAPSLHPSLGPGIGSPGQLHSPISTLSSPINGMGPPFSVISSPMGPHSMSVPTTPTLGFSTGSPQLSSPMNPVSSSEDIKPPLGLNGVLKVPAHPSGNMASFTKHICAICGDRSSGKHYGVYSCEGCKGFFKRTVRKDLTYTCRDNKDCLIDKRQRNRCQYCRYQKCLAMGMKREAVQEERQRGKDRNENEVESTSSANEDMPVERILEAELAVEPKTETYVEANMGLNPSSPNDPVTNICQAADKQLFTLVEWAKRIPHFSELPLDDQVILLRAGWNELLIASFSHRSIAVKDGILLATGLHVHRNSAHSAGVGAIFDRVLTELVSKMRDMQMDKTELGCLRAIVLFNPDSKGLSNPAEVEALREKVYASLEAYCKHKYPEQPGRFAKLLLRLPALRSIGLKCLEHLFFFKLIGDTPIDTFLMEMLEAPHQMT
SMILES,outcome [1],outcome [2],outcome [3],Potency [4],outcome [5],Potency [6],outcome [7],Potency [8],Potency [9]
CCCCCCCCCCO,inactive,inactive,inactive,inactive,inactive,inactive,inactive,inactive,inactive
C=Cc1ccc(C)cc1,inactive,inactive,,inactive,,inactive,inactive,inactive,inactive
CC(=O)OCc1ccco1,inactive,inactive,inactive,inactive,inactive,inactive,inactive,inactive,inactive
O=C(O)/C=C/C(=O)O,inactive,inactive,,inactive,inactive,inactive,inactive,inactive,inactive
CN1C(=O)CC[C@H]1c1cccnc1,inactive,inactive,,inactive,inactive,inactive,inactive,inactive,inactive
CC(C)=CCl,inactive,inactive,inactive,inactive,inactive,inactive,inactive,inactive,inactive
CCCCCCCO,inactive,inactive,inactive,inactive,inactive,inactive,inactive,inactive,inactive
C=C(C)CNCC,inactive,inactive,inactive,inactive,inactive,inactive,inactive,inactive,inactive
CC(C)(Oc1ccc(CCNC(=O)c2ccc(Cl)cc2)cc1)C(=O)O,inactive,inactive,inactive,inactive,,inactive,inactive,inactive,inactive
O=[N+]([O-])c1ccc2nc[nH]c2c1,inactive,inactive,inactive,inactive,,inactive,inactive,inactive,inactive
Cc1ccc(S(=O)(=O)N=C=O)cc1,inactive,inactive,inactive,inactive,inactive,inactive,inactive,inactive,inactive
CCCCCCC=O,inactive,inactive,,inactive,,inactive,inactive,inactive,inactive
Cc1ccc2ncccc2c1,inactive,inactive,inactive,inactive,,inactive,inactive,inactive,inactive and 13.8 µM (active)
C[Si]1(C)O[Si](C)(C)O[Si](C)(C)O[Si](C)(C)O1,inactive,inactive,inactive,inactive,,inactive,inactive,inactive,inactive
CC(C)CC(=O)CC(C)CC(C)C (centres undefined),inactive,inactive,inactive,inactive,inactive,inactive,inactive,inactive,inactive
COc1ccc(OC)cc1,inactive,inactive,inactive,inactive,,inactive,inactive,inactive,inactive
NCCCCCCN,inactive,inactive,inactive,inactive,,inactive,inactive,inactive,inactive

SMILES,outcome [1],outcome [2],outcome [3],Potency [4],outcome [5],Potency [6],outcome [7],Potency [8],Potency [9]
CCCCCCCCCCCCCCCCO,inactive,inactive,inactive,inactive,,inactive,inactive,inactive,inactive
O=C1C(c2[nH]c3ccccc3c2O)=Nc2ccccc21,inactive,inactive,inactive,inactive,,inactive,inactive,inactive,inactive
CNC(=S)N(C)C,inactive,inactive,,inactive,,inactive,inactive,inactive,inactive
COCCOC(=O)c1ccccc1C(=O)OCCOC,inactive,inactive,,inactive,inactive,inactive,inactive,inactive,inactive
CCCCCCO,inactive,inactive,,inactive,,inactive,inactive,inactive,inactive
Nc1nc(N)nc(-c2ccccc2)n1,inactive,inactive,inactive,inactive,inactive,inactive,inactive,inactive,inactive
O=C1CCCC1,inactive,inactive,,inactive,inactive,inactive,inactive,inactive,inactive
C[C@]12CCC(=O)C=C1CC[C@@H]1[C@@H]2[C@@H](O)C[C@@]2(C)[C@H]1CC[C@]2(O)C(=O)CO,inactive,inactive,inactive,inactive,,inactive,inactive,inactive,inactive
CCOCC(=O)O,inactive,inactive,inactive,inactive,,inactive,inactive,inactive,inactive
CC(C)CCCCCCCOC(=O)CCCCC(=O)OCCCCCCCC(C)C,inactive,inactive,inactive,inactive,inactive,inactive,inactive,inactive,inactive
CC(=O)c1ccc(O)cc1,inactive,inactive,inactive,inactive,inactive,inactive,inactive,inactive,inactive
COC(=O)CCCC(=O)OC,inactive,inactive,inactive,inactive,,inactive,inactive,inactive,inactive
OCc1ccccc1,inactive,inactive,,inactive,,inactive,inactive,inactive,inactive
OCc1cccc(Oc2ccccc2)c1,inactive,inactive,inactive,inactive,inactive,inactive,inactive,inactive,inactive
CCNc1cccc(C)c1,,inactive,,inactive,inactive,inactive,inactive,inactive,inactive
CC(CCl)OP(=O)(OC(C)CCl)OC(C)CCl (centres undefined),inactive,inactive,,inactive,inactive,inactive,inactive,inactive,inactive
